Only some compounds are listed: those with a hit (about 2.5% of all), similar ones and a draw of the others.
NPR2 activator: GC-B (human) receptor activation. activation, % at 10 µM. HEK293-GC-B cells, CNP EC30, cGMP TR-FRET; 0% at EC30 CNP, 100% saturating CNP. AID 1920062. 370,000 tested, 0.11% active. P20594;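 active = activation at 10 µM reaching about 35% in either raw or pattern-adjusted values, limit read from the data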
Target sequence (P20594 whole entry, looked up): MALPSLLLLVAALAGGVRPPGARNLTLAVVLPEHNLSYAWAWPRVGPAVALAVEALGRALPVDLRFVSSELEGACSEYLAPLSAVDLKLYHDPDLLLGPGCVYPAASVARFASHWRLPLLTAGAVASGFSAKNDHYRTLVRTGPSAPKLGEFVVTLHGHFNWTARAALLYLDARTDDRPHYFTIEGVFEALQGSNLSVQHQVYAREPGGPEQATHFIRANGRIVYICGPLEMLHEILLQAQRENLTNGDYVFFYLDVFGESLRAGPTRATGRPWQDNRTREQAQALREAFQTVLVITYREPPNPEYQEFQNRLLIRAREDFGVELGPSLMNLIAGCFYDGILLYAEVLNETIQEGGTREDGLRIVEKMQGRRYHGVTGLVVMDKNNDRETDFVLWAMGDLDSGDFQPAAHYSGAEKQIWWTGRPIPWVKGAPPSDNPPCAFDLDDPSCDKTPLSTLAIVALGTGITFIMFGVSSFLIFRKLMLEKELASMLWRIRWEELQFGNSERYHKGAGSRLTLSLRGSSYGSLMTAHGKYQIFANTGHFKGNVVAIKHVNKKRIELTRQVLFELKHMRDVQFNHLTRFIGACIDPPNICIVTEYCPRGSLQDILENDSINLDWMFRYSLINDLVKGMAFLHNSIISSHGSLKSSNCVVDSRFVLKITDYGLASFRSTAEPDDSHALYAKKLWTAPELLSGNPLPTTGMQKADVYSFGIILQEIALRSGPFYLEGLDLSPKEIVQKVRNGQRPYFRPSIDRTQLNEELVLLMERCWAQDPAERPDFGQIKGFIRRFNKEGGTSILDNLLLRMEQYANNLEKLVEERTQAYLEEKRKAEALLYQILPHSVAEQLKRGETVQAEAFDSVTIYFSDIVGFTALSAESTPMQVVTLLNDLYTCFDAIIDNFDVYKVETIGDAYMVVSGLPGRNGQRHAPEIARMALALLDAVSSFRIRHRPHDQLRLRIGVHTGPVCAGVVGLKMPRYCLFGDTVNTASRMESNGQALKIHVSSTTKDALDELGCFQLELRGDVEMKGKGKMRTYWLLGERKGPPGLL
HSF1 activator: increases HSF-1 driven luciferase reporter signal; activation, % at 9 µM; NIH3T3-HGL HSF-1 luciferase reporter, MG132, 8 h; 100% = twice DMSO control signal; 300,000 tested, 1.7% active;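 active = mean replicate activation of at least 50% with a set share of replicates each reaching 50%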;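 also: 0% = median of the neutral control wells and 100% = twice that signal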
aDG glyco act: increases alpha dystroglycan glycosylation. Pro5-aDG cells, alpha-DG glycosylation AlphaScreen (IIH6); 0% Pro5, 100% B10-LARGE cell signal. activation, % at 10 µM. 360,000 tested, 0.22% active. AID 624168;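 active = activation of at least 8% versus controls, or a plate z-score of at least 8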;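 also: Pro5 are CHO cells carrying HIG-tagged alpha-DG that lacks glycosylation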
DYRK1A inh: inhibitors of rat Dyrk1A kinase | Q63470 | ADP-Glo luminescence, NFATc1 peptide | inhibition, % at 12.5 µM | 310,000 tested, 0.43% active | AID 504441; in the data active = inhibition above about 50%;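 also: plate controls were vehicle with enzyme for no effect and no enzyme for full effect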
NPR1 activator: GC-A (human) enzyme activation | P16066 | HEK293 GC-A cells, cGMP TR-FRET, EC30 ANP; 0% at EC30 ANP, 100% saturating ANP | activation, % at 10 µM | 370,000 tested, 0.14% active | AID 1671463; in the data active = activation above about 40%
HSF1 inhib: HSF1 inhibition. NIH3T3-HGL HSE-luciferase, MG132-induced, luminescence 8 h; active compounds read low. AID 2098. activity change, negative = inhibition, % at 7.5 µM (by protocol). 300,000 tested, 0.77% active;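 active = more than half of replicate wells show activity change below -50%, luminescence cut by over half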;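 also: luciferase reports HSF-1 transcriptional activity via heat shock element; 0% = median of DMSO wells and -100% = zero luminescence signal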
An asterisk follows results filed as active; ? = inconclusive; nt = not tested or not shown.

SMILES	NPR2 activator	HSF1 activator	aDG glyco act	DYRK1A inh	NPR1 activator	HSF1 inhib
CCCCCCCOc1ccc(C(=O)Nc2cccnc2)cc1	-1.5	5.8	0.3	0.3	-8.6	9.5
COc1ccc(CN2CCC(=O)N([C@H](CO)c3ccccc3)CC2)cc1OC	-12.3	29.4	-0.3	0.3	-0.5	-0.3
O=C(C1CCC1)N1CCc2cc(S(=O)(=O)N3CCN(c4ccccn4)CC3)ccc21	nt	63.0*	0.0	5.7	nt	25.2
CC(CCc1ccccc1)NC(=O)COc1ccc(S(=O)(=O)N2CCOCC2)cc1[N+](=O)[O-] (stereo unspecified)	1.4	25.4	0.1	8.5	1.6	0.0
CC[n+]1c(/C=C/N(C)c2ccccc2)oc2ccc(Cl)cc21	2.1	0.0	-0.1	nt	2.1	-10.1
Cc1cc(C)c(S(=O)(=O)/N=C2\C=C(NS(=O)(=O)c3ccccc3)C(=O)c3ccccc32)c(C)c1	-3.5	29.6	0.1	6.5	-2.1	11.4
COc1ccc(/C=C\c2nc(=O)c3ccccc3o2)cc1	-3.2	75.8*	0.2	3.9	1.6	23.8
COc1ccc(/C=C2/C(=O)ON=C2C)cc1Br	14.7	7.2	0.0	1.4	31.7	2.7
CCOc1ccc(NC2C=CS(=O)(=O)C2)cc1 (stereo unspecified)	-2.8	-11.2	0.0	-3.4	5.5	-14.6
CC(C)CC(c1nnnn1C(C)(C)C)N1CCN(C2CCCC2)CC1 (stereo unspecified)	2.0	1.1	0.7	-1.0	-1.5	0.9
COC(=O)COc1ccc2c(-c3ccc(OC)cc3)cc(=O)oc2c1	22.5	-9.3	-0.1	2.5	60.9*	-11.4
CN1/C(=C\C(=O)CN2C(=O)NC3(CCCCCC3)C2=O)C(C)(C)c2ccccc21	-6.3	2.5	1.2	0.8	-3.8	3.0
N#C/C(=C/c1ccc(Br)o1)C(N)=O	-0.8	-91.6	0.3	nt	-3.7	-92.4*
C[C@@H]1CCCCO[C@@H](CN(C)S(=O)(=O)c2cn(C)cn2)[C@@H](C)CN([C@H](C)CO)C(=O)c2cc(NC(=O)Nc3ccc(C(F)(F)F)cc3)ccc2O1	-0.8	nt	-0.4	nt	2.5	nt
O=C(CSc1nnc(-c2cccs2)o1)N1CCCc2ccccc21	0.5	68.0*	-0.2	5.8	-1.1	17.1
Cc1nnc(N/N=C/c2cccc(OCc3ccc(Cl)c(Cl)c3)c2)n1N	1.3	128.5*	0.1	16.2	6.3	83.4
Cc1cc(C)c(C(=O)CN2C(=O)NC3(CCCCC3)C2=O)cc1C	-0.9	?	0.1	-0.4	0.7	15.4
CCCS(=O)(=O)c1nc(S(=O)(=O)c2ccc(C)cc2)c(N2CCc3ccccc3C2)s1	-1.7	54.4*	-0.2	-7.7	-1.5	25.2
S=C(Nc1ccc(Cl)cc1)Nc1cccc2cnccc12	-4.4	61.1*	2.1	25.9	-5.6	22.7
O=C(/C=C/c1ccc2c(c1)OCO2)Nc1nncs1	2.3	52.8*	0.2	nt	-0.1	22.3
CC(=O)C1C(=O)c2c(cccc2[N+](=O)[O-])C1=Nc1ccc(S(N)(=O)=O)cc1 (stereo unspecified)	-3.1	-92.0	-0.5	35.2	-1.6	-90.8*
COc1ccc(Cl)cc1NC(=S)NCCc1c[nH]c2ccccc12	-3.7	22.2	-0.3	-4.4	0.7	7.8
COc1ccc(C(=O)N[C@H](C(=O)NCc2ccc(C)cc2)C(C)C)cc1	-6.4	-2.7	0.0	-1.0	-1.6	-11.1
CCCNC(=O)c1oc2ccc3c(c2c1C)C=CC(C)(C)O3	-7.1	28.5	0.2	1.0	6.0	18.8
CN1CCN(C(=O)c2ccc(Cn3cc(Cl)cn3)o2)CC1	0.6	63.8*	0.1	0.8	0.0	14.9
SMILES	NPR2 activator	HSF1 activator	aDG glyco act	DYRK1A inh	NPR1 activator	HSF1 inhib
O=C(O)CCN1C(=O)c2ccc(NC(=O)Cc3ccc(Cl)cc3)cc2C1=O	0.4	-6.7	0.1	-1.0	0.3	-10.2
COC(=O)C1(C(=O)OC)C2C(=O)C3C(C21)C3(C(=O)OC(C)(C)C)C(=O)OC(C)(C)C (stereo unspecified)	9.2	nt	-0.2	nt	2.3	nt
c1ccc(N/N=C(\Cc2ncc[nH]2)c2ccccc2)cc1	3.8	0.4	0.5	nt	2.5	3.6
CCCCCC(/C=N/Nc1ccc(S(=O)(=O)N2CCOCC2)cc1[N+](=O)[O-])=C\c1ccccc1	2.1	-11.8	0.0	2.1	0.4	-3.0
Clc1ccc2c(c1)[C@H]1OCC[C@H]1[C@@H](c1ccco1)N2	0.0	69.8*	0.0	25.0	2.7	30.2
Cc1oc(C(=O)O)cc1CSc1nnc(-c2ccccc2)n1C	-0.9	-3.5	-0.1	-4.6	-1.1	-2.2
C=CC[C@@H](Cc1ccc(F)cc1)C(=O)OC[C@H]1CCCN1C(=O)[C@H](CC=C)CC(=O)NCCO	1.0	nt	-0.1	-3.1	-0.1	nt
CC(C)C1N=C(c2ccc3c(c2)OCO3)CC(c2ccccc2O)N1 (stereo unspecified)	-7.2	75.4*	-0.6	0.4	-11.4	71.3
O=c1[nH][nH]c(-c2ccccc2O)c1C(C[N+](=O)[O-])c1ccccc1 (stereo unspecified)	8.0	228.2*	1.1	0.2	-2.2	164.7
O=C(CN1CCCC1)Nc1ccc(S(=O)(=O)N2CCCCC2)cc1	1.1	-2.2	-0.1	0.7	0.0	-7.3
CCC(c1nnnn1CCOC)N1CCN(Cc2ccccc2OC)CC1 (stereo unspecified)	0.1	0.5	0.2	6.8	1.4	1.2
CS(=O)(=O)N(CC(=O)N1CCN(Cc2ccccc2)CC1)c1ccccc1F	2.2	-1.1	0.0	3.6	-2.7	-3.6
COc1cc(C(=O)Oc2ccc(C(=S)N3CCOCC3)cc2)cc(OC)c1OC	-6.6	-3.6	-0.1	-0.8	-1.4	-5.9
CCOc1ccc(-c2nnn(CCC(=O)O)n2)cc1OC	2.9	24.7	-0.1	-1.2	1.0	5.3
CCOC(=O)Cc1csc(NC(=O)c2ccoc2C)n1	0.1	57.4*	0.0	8.1	8.6	15.8
CC(=O)Nc1cc[n+](C(C)C(=O)c2ccccc2)cc1 (stereo unspecified)	8.4	-76.0	0.0	-4.0	-0.6	-67.8*
CCn1c(Cl)c(C=O)s/c1=N\S(=O)(=O)c1ccccc1	20.7	113.2*	-0.2	12.4	7.1	77.5
Cc1cc(NC(=O)Cn2cnc3sc(C)c(-c4ccccc4)c3c2=O)no1	0.9	185.1*	-0.2	2.0	-5.5	119.9
Brc1ccc(/C=N/Nc2nc3ccccc3o2)cc1	-8.4	63.2*	-0.1	-1.2	2.7	20.4
COc1ccc(C(=O)Nc2nc3cc4c(cc3s2)OCCO4)c(OC)c1	-4.1	-67.5	0.9	nt	-3.4	-61.2*
COC(=O)c1[nH]c2ccc(C)cc2c1NC(=O)C1=COCCO1	-3.6	-15.0	-0.3	2.4	0.9	-8.8
CCOC(=O)c1c(NC(C)=O)sc2c(O)c(CN3CCN(CC)CC3)ccc12	-1.1	112.5*	0.0	2.9	-5.6	75.5
CCCCn1c(SCc2c(C)noc2C)nc2cc(S(N)(=O)=O)ccc21	-2.9	51.7*	-0.6	4.9	-3.9	30.4

Screens from PubChem.
